Screen size: about 2,300 compounds; about 1,000 (43%) were called active. How the calls were made is not given here. So high a share suggests a set chosen from earlier hits. The list shows a part of the results. Measured potencies and affinities stand elsewhere.

A short description of the assay: modified counter assay using GFP fluorescence, PhoP regulon inhibitor project, dose response (AID 1985). The settings on record: S. Typhi, 4 h; series mostly up to 150 µM.
As for `Cc1ccc(C)c(NC(=O)CCC(=O)N/N=C/c2cc([N+](=O)[O-])ccc2O)c1`, the call was inactive. For the compound `O=[N+]([O-])c1ccc2oc(C3CCCCC3)nc2c1`, the compound was called inactive. For `CC(=O)Cc1nsc(NC(=O)c2csc3c2CCCC3)n1`, the call was inactive. Regarding `Oc1ccccc1-c1cc(C(F)(F)C(F)F)[nH]n1`, the compound was called inactive. For `CN1C(=O)/C(=C/c2cccc(Cl)c2)Sc2ccc(C(=O)N3CCCC3)cc21`, the compound was called inactive. Take `O=C(O)c1ccc(N2C(=O)CC(N3C(=O)/C(=C/c4ccc(Cl)cc4)SC3=S)C2=O)cc1` (stereo not given): the result was inactive. The entry for `CC1CCN(c2c(NCc3ccc(C(=O)N4CCN(C5CCCCC5)CC4)cc3)c(=O)c2=O)CC1` is “inactive”.

In the case of `Cc1cccc(NC(=O)c2sc3nc(-c4ccccc4)cn3c2C)n1`, the outcome was inactive. To `Cc1cc[n+](CC(=O)c2ccc(NC(=O)c3ccccc3)cc2)cc1` belongs “inactive”; to `COc1cccc(N2CCN(C(=S)NCc3ccco3)CC2)c1`, “inactive”.

Take `COc1ccc(OC)c(-c2cc(C(=O)Nc3ccc(F)cc3F)no2)c1`: the result was inactive. For the compound `N#Cc1nc(COc2ccc(Br)cc2)oc1NCCCn1ccnc1`, the call was inactive. For `Cc1cccc(CSCCNC(=O)COc2ccc(Cl)cc2)c1`, the compound was classed as inactive.

As to `Cc1cc(C)c2sc(N(CCCN(C)C)C(=O)COc3ccc(Cl)cc3)nc2c1`, the outcome was inactive. To `COc1ccc2nc(N(CCN(C)C)C(=O)/C=C/c3cccs3)sc2c1` belongs “inactive”; to `CN(C)CCN(C(=O)C1=COCCO1)c1nc2ccc(Cl)cc2s1`, “inactive”; to `COc1ccccc1C1CN(c2ccc(F)cc2F)N=C1c1cccs1` (stereo not given), “inactive”.

Turning to `Cc1ccc(S(=O)(=O)N2CCOCC2)cc1NC(=O)CSc1nc(N)cc(=O)[nH]1`, the compound was called inactive. Consider `C=CCN1C(=O)C(O)(CC(=O)c2c(C)n[nH]c2C)c2cc(Br)ccc21` (stereo not given), for which the compound was classed as inactive. As to `Cc1nc(N=Nc2ccc(O)cc2)n[nH]1`, the result was inactive.

Turning to `Cc1cc(C)nc(/N=C(\N)Nc2ccc(SC(F)F)cc2)n1`, the result was inactive. With `O=C(Cn1cc(/C=C\[N+](=O)[O-])c2ccccc21)Nc1ccccc1`, the result was inactive. The entry for `CC(C)(C)n1nc2c(c1NC(=O)Cc1cccs1)CSC2` is “inactive”; for `CC1(NC(=O)NCCCCCCNC(=O)NC2(C)CCS(=O)(=O)C2)CCS(=O)(=O)C1` (stereo not given) it is “inactive”; for `O=C(Nc1ccc2[nH]c(=S)sc2c1)Nc1ccccc1F` it is “inactive”.

As to `Nc1ncnc2nc(SCC(=O)Nc3cccc(C(F)(F)F)c3)[nH]c12`, the call was inactive. Take `Clc1ccc(Cn2cccc2C2=NCCO2)cc1`: the compound was called inactive. For `c1cnc2nc(-c3ccc4c(c3)OCO4)cn2c1`, the call was inactive. With `CN1CCN(c2nc(Nc3ccc(F)cc3)nc(Nc3ccc(F)cc3)n2)CC1`, the call was inactive. As for `COc1ccc(S(=O)(=O)N[C@H](C(=O)N2CC[C@@]3(O)CCCC[C@H]3C2)c2ccccc2)cc1`, the compound was classed as inactive. For `CCN(CC)CCOC(=O)c1cc(Cl)c(N)cc1OC`, the compound was called inactive.

For `O=C(/C=C/c1ccc(O)cc1)c1ccccc1`, the compound was classed as inactive. On to `CCc1c(C)n([O-])c2c([n+]1=O)CCCCC2`, for which the call was inactive. Take `COc1ccc(N(CC(=O)N2c3ccccc3CC2C)S(=O)(=O)c2c(C)noc2C)cc1` (stereo not given): the compound was called inactive. Take `N#Cc1c(/N=C/c2cccs2)sc2c1CCCCC2`: the result was inactive.

Take `Cc1cc(C)cc(CSc2nnc(C)c(=O)[nH]2)c1`: the result was inactive.

As to `COc1cccc(CNC(=O)C2CCN(S(=O)(=O)c3ccc(C)cc3)CC2)c1`, the call was inactive. To `CC(=O)NC(c1ccc(Cl)cc1Cl)c1ccc2cccnc2c1O` (stereo not given) belongs “inactive”; to `Cc1ccc(Cn2c(=N)c(C(=O)NCCN3CCOCC3)cc3c(=O)n4ccccc4nc32)cc1`, “inactive”; to `COc1cc2[nH]c(=O)n(Cc3ccc(C(=O)N4CCC(N5CCCCC5)CC4)cc3)c(=O)c2cc1OC`, “inactive”. For `O=C(c1cc2c(s1)-c1ccccc1OC2)N1CCc2ccccc2C1`, the call was inactive. For `CNC[C@@H](CC1CCCCC1)NC[C@H](CC(C)C)NCCc1cccc(C(F)(F)F)c1`, the call was inactive. `CS(=O)(=O)N1CC(C(=O)NC2CC2)Oc2ccc(Cl)cc21` (stereo not given): the call was inactive.

For the compound `CCCSc1nc2cc(OC)c(OC)cc2c(=N)n1CCCN1CCOCC1`, the result was inactive. To `CC(C)(C)NC(=O)c1ccc2c3c(cccc13)CC2` belongs “inactive”. With `O=C(CSc1nnnn1C1CCCCC1)N1CCCC1`, the compound was called inactive. To `COCCn1nnnc1C(c1cccc(OC)c1OC)N1CCN(C2CCCCC2)CC1` (stereo not given) belongs “inactive”; to `CC(C)OC(=O)c1cccc(C(=O)Oc2ccc(Br)cc2)n1`, “inactive”; to `CCOc1ccc(Cl)cc1/C=N/O`, “inactive”. `O/N=C/C1=C(Cl)c2ccccc2CC1`: the compound was classed as inactive. On to `CCOC(=O)Cn1c(=O)oc2cc(S(=O)(=O)NCC3CCCO3)ccc21` (stereo not given), for which the compound was classed as inactive. As for `CCOC(=O)C(NC(C)=O)(OCc1ccc(F)cc1)C(F)(F)F` (stereo not given), the call was inactive.

On to `Cc1nn(Cc2ccccc2Cl)c2sc(C(=O)Nc3ccccc3N3CCOCC3)cc12`, for which the result was inactive. For `O=C1SC(c2ccccc2)=C/C1=C\N1CCCCC1`, the outcome was inactive. For `CC(C)C(NS(=O)(=O)c1cccc2nsnc12)C(=O)N1CCn2c1nc1ccccc12` (stereo not given), the call was inactive. `Nc1[nH]c(=O)ncc1F`: the compound was called inactive. On to `O=C1c2cccnc2C(=O)N1c1ccccc1-c1ccccc1`, for which the compound was classed as inactive. The entry for `Cc1ccc2c(c1)c1c(n2CC(O)CN2CCC(C)CC2)CCCC1` (stereo not given) is “inactive”. For `Cc1ccc(-n2c(=O)c3sccc3n(CC(=O)NC3CCCCC3)c2=O)cc1`, the result was inactive. To `CCN(CC)C(=O)C1CCN(Cc2ccc(Br)cc2)CC1` belongs “inactive”; to `COCCNC(=O)c1cccc(OC2CCN(Cc3ccccc3C)CC2)c1`, “inactive”; to `C[N+]1(C)C2CCC1CC(OC(=O)c1ccccc1)C2` (stereo not given), “inactive”. The entry for `N=c1c(C(=O)NCC2CCCO2)cc2c(=O)n3ccccc3nc2n1Cc1ccc(Cl)cc1` (stereo not given) is “inactive”; for `CCOc1ccc(NC(=O)CN(C)S(=O)(=O)c2cccs2)cc1` it is “inactive”; for `Cc1ncc(CC(=O)n2cc(C(=O)c3cc(F)ccc3O)cn2)s1` it is “inactive”.

On to `CN(C)C(=O)CC12CC3CC(C1)CC(CC(=O)N(C)C)(C3)C2`, for which the call was inactive. The entry for `Nc1cc2c3c(cccc3c1)C(=O)N(CCN1CCCC1)C2=O` is “inactive”; for `CC[C@H](C)[C@@H](CN[C@H](C)CNC)NCCC(c1ccccc1)c1ccccc1` it is “inactive”; for `O=C(Cn1c(=O)oc2ccccc21)N1CCN(c2ccc(N3CCOCC3)nn2)CC1` it is “inactive”. Take `CCn1c(O)c(N=NC(=O)CNC(=O)/C=C/c2ccco2)c2ccccc21`: the outcome was inactive.

The values are drawn from PubChem BioAssay AID1985 (Southern Research Specialized Biocontainment Screening …, 2009).
